Experimental data from PubChem BioAssay (NCATS).
Inconclusive results are not listed. Unless noted, calls come from the whole dose curve; as a rule, active = well fitted curve in either direction with a large enough effect (not every such curve was filed as active); inconclusive = small, poorly fitted or top-dose-only effect, or another doubt; inactive = flat fitted curve, though single readings scatter.

Experiments:
[1] = AP1 Signaling Pathway (AID 357); settings: ME-180 AP-1-bla reporter, EGF-induced, beta-lactamase ratio, 5 h; at 17.2 µM (top of the series) unless noted;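 note: ME-180 reporter cells stimulated with EGF at its EC50 level; % is set by controls: 0 for no effect and ±100 for the full control effect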
How it was run: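 AP-1-bla ME-180 cells, Opti-MEM + 0.5% dialyzed FBS, plated overnight 37 °C. Cpd titration + EC50 EGF, 5 h 37 °C. CCF4 2.5 h RT; ex 405, em 460/530 ratio → %activity, AC50.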

[2] = NFAT Signaling Pathway (AID 444); settings: Jurkat NFAT-bla M1, carbachol, beta-lactamase ratio, 5 h; at 17.2 µM (top of the series) unless noted;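 note: carbachol stimulus at about its EC50 of 1 µM final; % is set by controls: 0 for no effect and ±100 for the full control effect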
How it was run: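 Jurkat cells with NFAT-driven β-lactamase reporter and co-expressed M1 receptor, stimulated with carbachol (final 1 uM, ~EC50), compound titration, 5 h at 37 °C. CCF4 loaded 1 h at RT; 460/530 nm ratio gave %activity and AC50.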

[3] = Stat Signaling Pathway (AID 446); settings: ME-180 (cervical carcinoma) SIE beta-lactamase reporter, IL-6 stimulated, 5 h; at 17.2 µM (top of the series) unless noted;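 note: ME-180 cervical cancer cells given 40 pM IL-6 alongside compound; SIE-controlled beta-lactamase reporter measured as 460/530 nm FRET emission ratio; % is set by controls: 0 for no effect and ±100 for the full control effect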
How it was run: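 Normalization used AC90 stimulation (300 pM IL-6) and AC90 inhibition (125 nM pan-JAK inhibitor at 40 pM IL-6). The underlying signal is SIE-driven beta-lactamase in ME-180 cells after 5 h IL-6 exposure with compound.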

[4] = target: Glucocorticoid receptor (Homo sapiens) (UniProt P04150); test: GR-GFP Redistribution (AID 450;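 active = compounds whose dose series gives a full or clear partial fitted curve of increased nuclear translocation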; note: potency is the fitted concentration of half-maximal effect)
Chain of Glucocorticoid receptor (Homo sapiens) (P04150 whole entry, looked up): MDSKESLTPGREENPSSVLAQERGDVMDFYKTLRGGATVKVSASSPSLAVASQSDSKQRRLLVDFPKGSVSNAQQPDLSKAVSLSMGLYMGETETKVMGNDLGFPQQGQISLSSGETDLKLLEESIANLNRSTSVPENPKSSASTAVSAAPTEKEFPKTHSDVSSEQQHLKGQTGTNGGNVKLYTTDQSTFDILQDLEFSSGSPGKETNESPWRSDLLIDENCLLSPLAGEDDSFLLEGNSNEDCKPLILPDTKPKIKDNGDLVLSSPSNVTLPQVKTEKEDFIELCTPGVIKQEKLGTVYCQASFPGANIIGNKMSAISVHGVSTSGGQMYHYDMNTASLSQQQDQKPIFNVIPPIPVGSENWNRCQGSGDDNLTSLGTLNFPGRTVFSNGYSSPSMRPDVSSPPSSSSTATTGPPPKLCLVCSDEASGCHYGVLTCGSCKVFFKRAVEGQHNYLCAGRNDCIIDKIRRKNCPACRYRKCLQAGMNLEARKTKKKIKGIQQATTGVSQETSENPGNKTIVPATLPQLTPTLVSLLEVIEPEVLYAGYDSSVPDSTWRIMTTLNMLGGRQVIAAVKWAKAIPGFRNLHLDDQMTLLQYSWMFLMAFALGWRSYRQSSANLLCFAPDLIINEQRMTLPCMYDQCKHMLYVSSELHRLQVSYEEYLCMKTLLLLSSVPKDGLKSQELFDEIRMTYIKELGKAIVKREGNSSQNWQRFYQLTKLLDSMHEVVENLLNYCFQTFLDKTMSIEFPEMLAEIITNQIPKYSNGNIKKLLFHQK

COC(=O)C(NC(=O)c1ccc(F)cc1)(Nc1nc(C)cs1)C(F)(F)F (centres undefined)
inactive: activity change, negative = inhibition [1] -0.49% | activity change, negative = inhibition [2] -21.1% | activity, negative = inhibition [3] -10.7% | Potency [4] > 20.6 µM

CN(C)CCCNCCCCNC(=O)/C=N/O
inactive: activity change, negative = inhibition [1] 5.81% | activity change, negative = inhibition [2] 11.9% | activity, negative = inhibition [3] -0.521% | Potency [4] > 20.6 µM

CSc1nc(NC(C)=O)nc(C)c1Cl
inactive: activity change, negative = inhibition [1] 11.1% | activity change, negative = inhibition [2] -9.42% | activity, negative = inhibition [3] 3.48% | Potency [4] > 20.6 µM

O=C1c2ccccc2C(=O)N1CC1c2ccccc2CCN1C(=O)N1CCOCC1 (centres undefined)
inactive: activity change, negative = inhibition [1] -3.7% | activity change, negative = inhibition [2] -0.0702% | activity, negative = inhibition [3] 1.92% | Potency [4] > 20.6 µM

O=C(O)c1cc2sccc2s1
inactive: activity change, negative = inhibition [1] -0.721% | activity change, negative = inhibition [2] -6.24% | activity, negative = inhibition [3] 2.27% | Potency [4] > 20.6 µM

Cc1c(C)n(C(=O)CSc2nccn2C)c2ccccc12
inactive: activity change, negative = inhibition [1] 14.1% | activity change, negative = inhibition [2] -0.559% | activity, negative = inhibition [3] 0.828% | Potency [4] > 20.6 µM

CCc1cccc(C)c1N(C(=O)Cn1c(=O)[nH]c2ccccc21)C(C)COC (centres undefined)
inactive: activity change, negative = inhibition [1] -2.33% | activity change, negative = inhibition [2] 17.7% | activity, negative = inhibition [3] -1.06% | Potency [4] > 20.6 µM

COc1ccc(CCNC2CC(C)N(C)CC2C)cc1OC (centres undefined)
inactive: activity change, negative = inhibition [1] 2.19% | activity change, negative = inhibition [2] -14.9% | activity, negative = inhibition [3] 4.89% | Potency [4] > 20.6 µM

CN(C)C(=O)COn1c(SCC(=O)N(C)C)nc2ccccc2c1=O
inactive: activity change, negative = inhibition [1] 6.36% | activity change, negative = inhibition [2] 14.2% | activity, negative = inhibition [3] 2.27% | Potency [4] > 20.6 µM

Cc1oc2nc(SCCCC(=O)NCCCO)nc(N)c2c1C
inactive: activity change, negative = inhibition [1] -11.8% | activity change, negative = inhibition [2] 15.2% | activity, negative = inhibition [3] 4.84% | Potency [4] > 20.6 µM

Cc1cc2c(C)nc(Cc3ccccc3)nc2o1
inactive: activity change, negative = inhibition [1] -3.87% | activity change, negative = inhibition [2] -3.38% | activity, negative = inhibition [3] 5.35% | Potency [4] > 20.6 µM

NS(=O)(=O)c1cc2c(cc1Cl)NC(C1C[C@H]3C=C[C@@H]1C3)NS2(=O)=O (some centres undefined)
inactive: activity change, negative = inhibition [1] 4.88% | activity change, negative = inhibition [2] -20.1% | activity, negative = inhibition [3] -0.0433% | Potency [4] > 20.6 µM

Cc1csc2nc(CSc3nc4ccccc4o3)cn12
inactive: activity change, negative = inhibition [1] -11.6% | activity change, negative = inhibition [2] -1.77% | activity, negative = inhibition [3] 4.59% | Potency [4] > 20.6 µM

CCCOc1ccc(C2NC(=O)NC2=O)cc1 (centres undefined)
inactive: activity change, negative = inhibition [1] 5.97% | activity change, negative = inhibition [2] 9.35% | activity, negative = inhibition [3] -1.78% | Potency [4] > 20.6 µM

O=C(NCCO)C1(c2ccccc2)CCCC1
inactive: activity change, negative = inhibition [1] 15.9% | activity change, negative = inhibition [2] -7.5% | activity, negative = inhibition [3] 2.26% | Potency [4] > 20.6 µM

O=P(O)(c1ccccc1)c1ccccc1O
inactive: activity change, negative = inhibition [1] 6.62% | activity change, negative = inhibition [2] 7.27% | activity, negative = inhibition [3] 8.28% | Potency [4] > 20.6 µM

O=c1[nH]c(-c2ccccn2)nc2ccccc12
inactive: activity change, negative = inhibition [1] -2.38% | activity change, negative = inhibition [2] -10.6% | activity, negative = inhibition [3] 13.3% | Potency [4] > 20.6 µM

N#C/C(C(=O)N1CCOCC1)=C1/SC(Cc2ccccc2)C(=O)N1c1ccccc1 (centres undefined)
inactive: activity change, negative = inhibition [1] 6.74% | activity change, negative = inhibition [2] -2.77% | activity, negative = inhibition [3] -8.3% | Potency [4] > 20.6 µM

O=C(NCC(F)(F)F)N1CCOCC1
inactive: activity change, negative = inhibition [1] 6.11% | activity change, negative = inhibition [2] 0.794% | activity, negative = inhibition [3] -4.01% | Potency [4] > 20.6 µM

CCOCc1nc(N)[nH]c(=O)c1Cc1ccc(OC(C)C)cc1
inactive: activity change, negative = inhibition [1] 1.48% | activity change, negative = inhibition [2] 13.9% | activity, negative = inhibition [3] 9.73% | Potency [4] > 20.6 µM

O=C1OC2CCC1(c1ccccc1)C2 (centres undefined)
inactive: activity change, negative = inhibition [1] -4.71% | activity change, negative = inhibition [2] 10% | activity, negative = inhibition [3] -3.95% | Potency [4] > 20.6 µM

CCOC(=O)CSC1=C(C#N)C(c2ccc(OC)cc2)C2=C(CC(C)(C)CC2=O)N1 (centres undefined)
inactive: activity change, negative = inhibition [1] -15.4% | activity change, negative = inhibition [2] 7.5% | activity, negative = inhibition [3] -4.41% | Potency [4] > 20.6 µM

COc1ccccc1-c1c(C)oc2c(CN3CCN(C)CC3)c(O)ccc2c1=O
inactive: activity change, negative = inhibition [1] 1.13% | activity change, negative = inhibition [2] 5.13% | activity, negative = inhibition [3] 4.08% | Potency [4] > 20.6 µM

CCCOC(=O)C1[C@H]2C(=O)N(Cc3ccco3)C[C@]23C=C[C@H]1O3 (some centres undefined)
inactive: activity change, negative = inhibition [1] 0.485% | activity change, negative = inhibition [2] 2.35% | activity, negative = inhibition [3] 4.93% | Potency [4] > 20.6 µM

COc1ccccc1N(O)C1CC(=O)N(c2ccc(Br)cc2)C1=O (centres undefined)
inactive: activity change, negative = inhibition [1] -7.13% | activity change, negative = inhibition [2] -6.72% | activity, negative = inhibition [3] -0.749% | Potency [4] > 20.6 µM

COc1cc(C2C(C#N)=C(N)Oc3cc(C)n(CCN4CCOCC4)c(=O)c32)cc(OC)c1OC (centres undefined)
inactive: activity change, negative = inhibition [1] 10.6% | activity change, negative = inhibition [2] 6.98% | activity, negative = inhibition [3] -2.02% | Potency [4] > 20.6 µM
